An excerpt weighted towards active compounds, which were near 6.2% of everything screened.
HT1080 IDH1KD tx – kills HT-1080 cells with IDH1 knockdown; HT-1080 IDH1 knockdown viability, ATP luminescence, 48 h; Potency, µM (series often up to 46.1 µM), inactives show top-dose activity, negative = toxicity, most hits filed as cytotoxic; 2% of 360,000 active;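 note: 0% = DMSO wells and -100% = cell-free medium wells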
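After a 2 h attachment period, IDH1KD HT-1080 cells took pin-transferred compound for 48 h at 37 °C; ATP-based luminescence after 10 min room-temperature reagent incubation reported viability.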
KB-3-1 tox – KB-3-1 parental cell cytotoxicity | 1.4% of 400,000 active | KB-3-1 viability, CellTiter-Glo ATP luminescence, 72 h | Potency, µM (top dose mostly 46.1 µM), most hits filed as cytotoxic | AID 1347075; note: % is set by controls: 0 for no effect and ±100 for the full control effect; nearly all actives have a fitted effect of over 60% in size
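Cells are dispensed, compounds pinned in, plates held at 37 °C for 72 h, then CellTiter-Glo is added and luminescence read after 10 minutes. Cell line: parental KB-3-1 in phenol-red-free DMEM, 10% FBS.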
KB-V1 MDR tox – kills drug-selected multidrug resistant KB-V1 cells; 3.4% of 400,000 active; KB-V1 MDR cells viability, CellTiter-Glo, 72 h; Potency, µM (titrated, usually from 46.1 µM), most hits filed as cytotoxic; note: % is set by controls: 0 for no effect and ±100 for the full control effect; nearly all actives have a fitted effect of over 60% in size
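Drug-selected KB-V1 cells, grown in DMEM lacking phenol red with 10% FBS, receive compound titrations; after three days at 37 degrees C, surviving cell ATP is quantified by CellTiter-Glo luminescence and responses normalized and curve-fitted.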
ATXN2 expr inh – inhibitors of ATXN2 expression; HEK-293 ATXN2-luciferase reporter, luminescence, 24 h; Potency, µM (top dose mostly 57 µM), without a hit: at the top dose activity change, negative = inhibition, hits mostly inhibitors; 0.72% of 360,000 active; AID 1745845; note: % is set by controls: 0 for no effect and ±100 for the full control effect; nearly all actives have a fitted effect of over 55% in size
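ATXN2-luciferase reporter cells (luciferase flanked by upstream and downstream ATXN2 gene portions) were treated 24 h at 37 °C with compounds at up to 57 uM. SteadyGlo luminescence gave expression; GF-AFC fluorescence gave viability.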
S2 tox – viability counter-screen for ATXN expression inhibitors; S2 cells (HEK-293 line with an ATXN2-luciferase reporter) viability, CellTiter-Fluor protease fluorescence, 24 h; Potency, µM (series often up to 56.7 µM), actives largely listed as cytotoxic; AID 651635; 0.49% of 400,000 active; note: nearly all actives have a fitted effect of over 40% in size
HT1080-NT tox – kills 2HG-producing HT-1080-NT fibrosarcoma cells | HT-1080-NT fibrosarcoma viability, CellTiter-Glo ATP luminescence, 48 h | Potency, µM (series often up to 46.1 µM), without a hit: at the highest dose activity, negative = less viability, hits mostly cytotoxic | 1.6% of 360,000 active | AID 686970;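 note: NT is the 2HG producing partner of a matched IDH1 knockdown line; 0% = DMSO-treated cells and -100% = media-only wells without cells; nearly all actives have a fitted effect of over 55% in size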
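Toxicity toward the 2HG-producing NT line was scored as %Activity, normalised to DMSO and no-cell wells, from CellTiter-Glo luminescence after 48 hours' treatment.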
* marks the source's active call; other numbers are inactive results; i = inactive; ? = inconclusive; . = no result shown; ! = a repeat was not active; [ ] = dose if it differs, or a comment. Calls come from the whole dose curve; as a rule, active = well fitted curve in the direction sought with a large enough effect; inconclusive = small, poorly fitted or top-dose-only effect, or another doubt; inactive = no such curve, though single readings can be large; an effect the other way counts as inactive or inconclusive. Potency is the fitted concentration of half-maximal effect.

SMILES	HT1080 IDH1KD tx	KB-3-1 tox	KB-V1 MDR tox	ATXN2 expr inh	S2 tox	HT1080-NT tox
N#CC1=C(N)Oc2c(c(=O)sc3ccccc23)C1c1cccnc1 (stereo not drawn)	4.6µM*	?	i	-18%	?	3.3µM*
COC(=O)C(Cc1ccc(N(CCCl)CCCl)cc1)N=Cc1ccccc1O (stereo not drawn)	26µM*	?	i	3.2µM*	11µM*	?
CCCCCCC(=O)CCCCCC/C=C/C[C@@H](O)[C@H](O)[C@@](N)(CO)C(=O)O	.	.	.	-3%[25.6 µM]	i	.
C[C@@H](N)[C@@H](O)c1ccccc1	.	.	.	7%	i	.
CN(Cc1ccccc1)C(=O)c1cccc(NC(=O)Cc2ccc([N+](=O)[O-])cc2)c1	-24%	i	i	?	?	-6%
CCN(CC)c1ccc(/C=C/[N+](=O)[O-])cc1	16µM*	?	?	1%[11.3 µM]	i	?
CCC1(OC(=O)CN)C(=O)OCc2c1cc1n(c2=O)Cc2cc3ccccc3nc2-1 (stereo not drawn)	0.73µM*	?	?	0.0095µM*	.	1µM*
CCOc1ccc(-c2nc(CSCC(=O)NCCc3ccc(OCC)c(OCC)c3)c(C)o2)cc1	.	i	?	20µM*	32µM*	.
CCOc1ccc(CN(CCc2ccc3c(c2)OCO3)Cc2cc(OC)ccc2O)cc1	.	i	i	-4%	i	.
C[C@]12CC[C@H]3[C@@H](CCC4=CC(=O)CC[C@@H]43)[C@@H]1CC[C@@H]2OC(=O)CCc1ccco1	.	.	.	-9%	i	.
NC(Cc1ccc(Cl)cc1)c1csc(Nc2ccccn2)n1 (stereo not drawn)	?	i	i	22µM*	?	23µM*
COc1cc(/C=C(/C)[N+](=O)[O-])ccc1OCc1ccccc1Cl	5.8µM*	?	?	25µM*	32µM*	8.2µM*
CN(C)c1ncc(C2=C(Cl)C(=O)C(N3CCCC3)=C(Cl)C2=O)s1	8.9µM*	i	i	25µM*	.	?
CCOc1ccccc1-n1c(O)c(C=Nc2ccc(N(CC)CC)cc2)c(=O)[nH]c1=O	?	16µM*	?	-1%	i	?
CC(=O)c1ccc2c(c1)C1C(Cl)C(Sc3ccccc3[N+](=O)[O-])CC1C(C(=O)O)N2 (stereo not drawn)	5%	i	10µM*	-4%	?	5%
CCC(=NCc1cc(OC)cc(OC)c1)c1c(O)n(C)c(=O)n(C)c1=O	1%	?	7.3µM*	-24%	i	9%
O=C(Nc1c(Cl)cccc1Cl)Oc1cccc2cccnc12	3.7µM*	?	?	?	.	6.5µM*
CC(=O)OC1C(O)C(C)OC(OC2C(OC(=O)C3CCC4C(C3)OC3(CC(OC(=O)/C=C/c5ccccc5)C(C)CO3)C43CO3)OC(C)C(O)C2OC(C)=O)C1O (stereo not drawn)	0.065µM*	0.18µM*	?	0.21µM*	?	0.13µM*
COc1ccc(C(c2nnnn2-c2ccc3c(c2)OCCO3)N2CCC(n3c(=O)[nH]c4ccccc43)CC2)cc1 (stereo not drawn)	15µM*	?	?	-2%	?	18µM*
CC(Oc1ccccc1)C(=O)Nc1ccc(C(=O)OCc2cc(=O)n3nc(C4CC4)sc3n2)cc1 (stereo not drawn)	.	i	?	-40%	?	.
C[C@]12CC[C@H](O)CC1=CCC1C2CC[C@@]2(C)C1C[C@@H](O)[C@@H]2O (stereo partly drawn)	3%	i	i	5%	i	4%
O=C(NCNC(=O)N[C@H]1C(=O)NC(=O)N1CO)N[C@H]1C(=O)NC(=O)N1CO	.	.	.	.	i	.
Cc1c(C(=O)Nc2cccc(C(F)(F)F)c2)cc(-c2ccccc2)n1CCCN1CCOCC1	.	.	.	-14%	.	.
Nc1nonc1C(=O)N/N=C/c1ccc([N+](=O)[O-])o1	18µM*	i	i	-15%[11.3 µM]	i	?
Fc1ccc(C[n+]2c(-c3ccccc3)cc(-c3ccccc3)cc2-c2ccccc2)cc1	18µM*	16µM*	i	?	?	16µM*
SMILES	HT1080 IDH1KD tx	KB-3-1 tox	KB-V1 MDR tox	ATXN2 expr inh	S2 tox	HT1080-NT tox
COc1ccc(C(=O)OC2C[C@H]3CC[C@@H](C2)N3C)cc1OC (stereo partly drawn)	.	.	.	.	i	.
COc1ccc(CCNC(=O)c2ccc3c(c2)N(Cc2cccc(Cl)c2)C(=O)CS3)cc1OC	.	i	?	?	?	.
FC(F)(F)c1ccc2c(c1)nnn2C1CCN(Cc2nnnn2Cc2ccccc2)CC1	?	i	?	-11%	i	-25%
Cc1cccc(Cn2cccc(C(=O)Nc3nc4ccccc4s3)c2=O)c1	.	i	i	50%	i	.
O=C1NC[C@H](CCCCN2C[C@H](Cc3ccccc3)N(CCc3ccccc3)C(=O)C2=O)N(CC2CCCCC2)C1=O	?	i	i	2%	i	20%
Cc1ccc(-n2c(=O)[nH]c3ccc(Br)cc3c2=O)cc1	.	i	?	5%	i	.
CC(C)CCn1c(=O)c(C(=O)Nc2ccccc2S(N)(=O)=O)c(O)c2ccccc21	?	3.7µM*	2.9µM*	-37%	i	-22%
CCc1ccc(-n2nc(C)c3c2NC(=O)CSC3c2ccc(C(=O)OC)cc2)cc1 (stereo not drawn)	.	i	i	?	?	.
Cc1ccc(Cn2cccc(C(=O)Nc3cc([N+](=O)[O-])ccc3C)c2=O)cc1	.	?	?	-2%	i	.
CC(=O)OC1CC[C@]2(C#N)[C@H]3CC[C@]4(C)[C@H](C5C=CC(=O)O5)CCC4(O)C3CCC2(O)C1 (stereo partly drawn)	15µM*	?	?	.	?	26µM*
N#Cc1cc2c(nc1SCC(=O)Nc1ccc(Cl)cc1)C1CCN2CC1	?	?	2.9µM*	-2%	i	?
C[C@@H]1CN([C@@H](C)CO)C(=O)CCCn2nncc2CO[C@H]1CN(C)C(=O)Nc1ccc(N2CCCCC2)cc1	1%	i	i	-1%	i	3%
CCCc1nc2ccc(Br)cc2c(=O)n1-c1ccc([N+](=O)[O-])c(C(F)(F)F)c1	?	?	16µM*	-35%	i	?
CCN1C[C@@]2(COC)[C@H]3[C@@H](OC)[C@H]4C1[C@@]3([C@H](OC)C[C@@H]2O)[C@H]1C[C@@]2(O)[C@@H](OC(=O)c3ccccc3)[C@@H]1[C@@]4(OC(C)=O)[C@H](O)[C@@H]2OC	.	.	.	.	i	.
